High-throughput results (PubChem BioAssay)
Compounds with a hit are over-represented: about 12% of the library has one in this group of screens.
G9a inh = inhibitors of human histone lysine methyltransferase G9a | Q96KQ7 | G9a H3K9 monomethylation, AlphaScreen, 2 h | Potency, µM (series often up to 102 µM), inactives show top-dose activity, negative = inhibition, usual class: inhibitors | 350,000 tested, 8.8% active; note: potency is the fitted concentration of half-maximal effect; % is set by controls: 0 for no effect and ±100 for the full control effect; nearly all actives have a fitted effect of over 75% in size
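G9a (20 nM) preincubated 15 min RT with compounds, then 500 nM biotinylated H3K9 peptide and 20 uM SAM added; 2 h RT reaction. Monomethyl-H3K9 product detected by AlphaScreen with anti-H3K9me1 antibody, streptavidin donor and anti-rabbit IgG acceptor beads.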
JMJD2A Tudor inh = blocks the human JMJD2A Tudor domain | O75164 | AlphaScreen JMJD2A-Tudor / H3K4me3 peptide binding | Potency, µM (top dose mostly 114 µM), for inactives: top-dose activity change, negative = inhibition, most hits filed as inhibitors | 390,000 tested, 4.4% active | AID 504339; note: potency is the fitted concentration of half-maximal effect; % is set by controls: 0 for no effect and ±100 for the full control effect; nearly all actives have a fitted effect of over 50% in size
HP1b chromo inh = inhibitors of HP1-beta chromodomain binding to methylated histone tails; AID 540317; AlphaScreen HP1-beta / biotin-H3K9me3 peptide binding; Potency, µM (doses to about 114 µM), without a hit: top-dose activity change, negative = inhibition, usual class: inhibitors; 390,000 tested, 0.56% active; note: potency is the fitted concentration of half-maximal effect; nearly all actives have a fitted effect of over 70% in size
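AlphaScreen: HP1-beta (50 nM) preformed 30 min with biotin-H3(1-18)K9me3 peptide (50 nM) in PBS pH 7.4, 0.01% Tween-20. Compound added for 30 min at RT, then streptavidin donor/nickel chelate acceptor beads (10 ug/mL) for 30 min.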
BAZ2B block = blocks human BAZ2B; Q9UIF8; AlphaScreen BAZ2B-H3K14Ac peptide displacement; Potency, µM (doses to about 114 µM), without a hit: at the top dose activity change, negative = inhibition, actives largely listed as inhibitors; 360,000 tested, 4.4% active; AID 504333; note: potency is the fitted concentration of half-maximal effect; % is set by controls: 0 for no effect and ±100 for the full control effect; nearly all actives have a fitted effect of over 60% in size
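AlphaScreen displacement: compounds (up to 110uM) incubated 30 min at room temperature with a preformed 50 nM BAZ2B/50 nM biotinylated H3K14Ac peptide complex in PBS pH 7.4 with Tween-20. Donor and acceptor beads at 10 ug/mL final added, 20 min light-protected before reading.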
PLK1 PBD block = PLK1 (human) polo-box domain binding inhibition; P53350; Plk1 PBD binding of FITC phosphopeptide, fluorescence polarization; Potency, µM, inactives show max response, negative = inhibition, most hits filed as inhibitors; 360,000 tested, 2.8% active; note: potency is the fitted concentration of half-maximal effect; series mostly up to about 57 µM; % is set by controls: 0 for no effect and ±100 for the full control effect; nearly all actives have a fitted effect of over 65% in size
PI5P4Ka inh = blocks human PI5P4K alpha kinase activity; max response, %; PI5P4Kalpha enzyme, ADP-Glo luminescence, 60 min; active compounds read low; P48426; 330,000 tested, 1.2% active; active = max response of -50% or lower; inconclusive = between -30% and -50%; inactive = -30% or higher; note: value at the top dose of about 77 µM; % is set by controls: 0 for no effect and ±100 for the full control effect
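ADP-Glo luminescence end-point after a 60 min room-temperature kinase reaction. PI5P4Kalpha and substrate in HEPES pH 7.4 buffer with EGTA, 0.1% CHAPS and 5% DMSO; ATP at 5 microM final.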
* marks the source's active call; other numbers are inactive results; ? = inconclusive; · = no result shown; [ ] = another dose, or the depositor's remark. Unless noted, calls come from the whole dose curve; as a rule, active = well fitted curve in the direction sought with a large enough effect; inconclusive = small, poorly fitted or top-dose-only effect, or another doubt; inactive = no such curve, though single readings can be large; an effect the other way counts as inactive or inconclusive.

SMILES	G9a inh	JMJD2A Tudor inh	HP1b chromo inh	BAZ2B block	PLK1 PBD block	PI5P4Ka inh
COc1cc(C(C2C(=O)CC(C)(C)CC2=O)C2C(=O)CC(C)(C)CC2=O)cc(OC)c1OC	45µM*	-10%	54%	1%	?	-6
CCN(CC(=O)NCc1cccs1)C(=O)c1ccc(-c2ccc(F)cc2)o1	·	-34%	2%	·	-26%	0
CCc1ccc(NC(=O)N(CCCN2CCOCC2)Cc2cccs2)cc1	8%	-26%	40%	11%	-8%	1
CCOc1cc(C(=O)NCc2ccc(-c3nc4ccccc4o3)cc2)cc(OCC)c1OCC	28µM*	-3%	14%	1%	-11%	·
C(=Cc1cccnc1)c1ccncc1	·	-10%	23%[57 µM]	·	0%	-1
Cc1ccc(-n2c(Cc3ccccc3)nnc2SCc2nc(-c3cccs3)no2)cc1C	-33%[59 µM]	-28%	6%	-22%	·	·
CN(C)S(=O)(=O)c1cccc(C(=O)Nc2cc3c(cc2C(=O)O)OCCCO3)c1	-13%	5%	31%	4%	3%	-10
O=C(O)CC(c1ccc(F)cc1F)N1Cc2ccccc2C1=O (centres undefined)	22%[2.33 µM]	1%	26%	-1%	-1%	-4
COc1ccc(C(=O)Nc2cc(C(C)=O)c(C)oc2=O)cc1	35µM*	-6%	47%	-20%	-4%	5
CCCN(CCC)CCCNC(=S)Nc1ccc2nc(N3CCN(CC)CC3)cc(C)c2c1	50µM*	-3%	11%[57 µM]	-7%	2%	-7
COc1cc2c(cc1OC)C(c1ccccc1F)NCC2 (centres undefined)	26%[0.501 µM]	-24%	17%	8%	-13%	-3
Cc1n[nH]c(=O)nc1Nc1ccc(O)cc1	79µM*	-13%	11%	9%	-12%	·
COc1ccc(N2CCN(c3ncccn3)CC2)cc1	?	-30%	-21%	-39%	-7%	·
COc1ccc(C)cc1NC(=O)C1CCCN1S(=O)(=O)c1ccccc1F (centres undefined)	8.9µM*	4%	42%	11%	0%	1
Cc1c(C)n(C(=O)CN2CCN(c3ccccc3)CC2)c2ccccc12	50µM*	?	-19%	?	-5%	-1
Cc1ccc2oc(=O)c3cc(C(=O)NCCCN4CCN(C)CC4)sc3c2c1	-21%	-16%	24%	-22%	-3%	2
O=C(Nc1cc2c(cc1C(=O)c1cccc(Br)c1)OCCO2)c1ccccc1F	-1%[59 µM]	?	-5%	-27%	·	·
O=C1CCCC/C1=C\Nc1ccc(O)cc1	0.89µM*	-24%	17%	0%	-1%	·
COc1cccc(-c2n[nH]c(=S)n2Cc2ccco2)c1	3.2µM*	20µM*	-23%	-36%	?	?
COC(=O)c1cc2oc3ccccc3c2n1Cc1nc(-c2cccc(C)c2)oc1C	-6%[59 µM]	-22%	4%	-13%	·	·
CC(C)(C)n1nnnc1C(c1ccccc1)N1CCc2ccccc2C1 (centres undefined)	?	-6%	18%	10%	-1%	2
Cc1ccc(NC(=O)Cn2c(=O)n(CC(=O)NCCc3ccccc3)c(=O)c3ccccc32)cc1C	-15%[59 µM]	-12%	27%	-4%	·	·
Cc1cccc2sc(N(CCN(C)C)C(=O)c3cc(Cl)sc3Cl)nc12	45µM*	?	-13%	?	0%	11
Cc1ccc(OCc2n[nH]c(=S)n2N)cc1C	?	?	22%	-19%	-7%	0
O=C(Cc1ccccc1)Nc1sc2c(c1C(=O)Nc1ccccc1)CCCCC2	?	?	16%	?	·	·
SMILES	G9a inh	JMJD2A Tudor inh	HP1b chromo inh	BAZ2B block	PLK1 PBD block	PI5P4Ka inh
CC(C)(C)c1ccc(S(=O)(=O)/N=C2\C=C(NS(=O)(=O)c3ccccc3)C(=O)c3ccccc32)cc1	10µM*	25µM*	?	28µM*	13µM*	?
CCn1c(CC(=O)Nc2cccc(OC)c2)nnc1SCC(=O)Nc1nccs1	56µM*	-10%	24%	8%	-7%	·
Cc1cc(O)c(C(C)C)cc1N=Nc1ccccc1C(=O)O	40µM*	?	?	?	-4%	-57*
Cc1c(Cl)cccc1NC(=S)NNc1ncc(C(F)(F)F)cc1Cl	71µM*	-31%	-12%	-6%	-10%	·
CCOc1ccc(NS(=O)(=O)c2ccc(-c3cc(C)no3)s2)cc1	12%[59 µM]	-28%	23%	-1%	·	·
CSCCC1NC(=O)N(CC(=O)Nc2cc(C)on2)C1=O (centres undefined)	?	-14%	23%	-32%	-3%	6
COc1ccc(Cl)cc1NC(=O)CN(C)C(=O)c1cccc(S(=O)(=O)N2CCN(C)CC2)c1	·	-12%	20%	·	6%	4
COc1ccc(OC)c(/C=N/NC(=O)CCc2n[nH]c(=O)[nH]c2=O)c1	-23%	-15%	31%	1%	-16%	-25
COc1ccc2[nH]cc(CCNc3ccnc(-c4ccccc4Cl)n3)c2c1	1%[0.501 µM]	·	·	·	·	·
CC(=O)OCON[N+]([O-])=NC1CCCCC1	·	20µM*	?	·	·	·
COc1ccc(C(C[N+](=O)[O-])c2c(C)[nH]n(-c3ccccc3)c2=O)cc1 (centres undefined)	9%[2.33 µM]	89µM*	?	-23%	24µM*	1
O=c1c(-c2ccc(Cl)cc2)nc2cncnc2n1Cc1ccccc1Cl	8%[12.7 µM]	·	·	·	·	·
Cc1ccc(NC(=S)N(CCN(C)C)Cc2cccs2)c(C)c1	40µM*	-5%	-7%	-24%	8.4µM*	-26
O=C(NN=Cc1ccccc1C(=O)O)C(=O)NN=Cc1ccccc1C(=O)O	·	50µM*	12%[57 µM]	·	5%	-2
O=C(NCCc1ccc(F)cc1)Nc1ccc([N+](=O)[O-])cc1	?	-25%	20%	-21%	2%	3
COc1ccc(NC(=O)N2CCCc3ccccc32)cc1	?	-5%	32%	11%	0%	·
